From PubChem BioAssay AID743258 (The Scripps Research Institute Molecular Screening Center, 2014) come the findings set out here.

In all, about 3,300 compounds went through this assay and about 100 (3%) were called active. These entries were drawn from the full list. Values without a mark were called inactive. Rule as the data show it: active = inhibition above about 9.5%; inactive = the rest.

For this assay, the target named is 1-phosphatidylinositol 4,5-bisphosphate phosphodiesterase gamma-1 (Homo sapiens) (UniProt P19174). As to the kind of experiment: human PLCG1 activity blockade – biochemical, fluorescence, counter-screen for PLC-beta3 inhibitor project (AID 743258). Conditions: purified PLC-gamma1, fluorogenic substrate, at 12.3 µM, active compounds read high.
Sequence of 1-phosphatidylinositol 4,5-bisphosphate phosphodiesterase gamma-1 (Homo sapiens) (P19174 whole entry, looked up): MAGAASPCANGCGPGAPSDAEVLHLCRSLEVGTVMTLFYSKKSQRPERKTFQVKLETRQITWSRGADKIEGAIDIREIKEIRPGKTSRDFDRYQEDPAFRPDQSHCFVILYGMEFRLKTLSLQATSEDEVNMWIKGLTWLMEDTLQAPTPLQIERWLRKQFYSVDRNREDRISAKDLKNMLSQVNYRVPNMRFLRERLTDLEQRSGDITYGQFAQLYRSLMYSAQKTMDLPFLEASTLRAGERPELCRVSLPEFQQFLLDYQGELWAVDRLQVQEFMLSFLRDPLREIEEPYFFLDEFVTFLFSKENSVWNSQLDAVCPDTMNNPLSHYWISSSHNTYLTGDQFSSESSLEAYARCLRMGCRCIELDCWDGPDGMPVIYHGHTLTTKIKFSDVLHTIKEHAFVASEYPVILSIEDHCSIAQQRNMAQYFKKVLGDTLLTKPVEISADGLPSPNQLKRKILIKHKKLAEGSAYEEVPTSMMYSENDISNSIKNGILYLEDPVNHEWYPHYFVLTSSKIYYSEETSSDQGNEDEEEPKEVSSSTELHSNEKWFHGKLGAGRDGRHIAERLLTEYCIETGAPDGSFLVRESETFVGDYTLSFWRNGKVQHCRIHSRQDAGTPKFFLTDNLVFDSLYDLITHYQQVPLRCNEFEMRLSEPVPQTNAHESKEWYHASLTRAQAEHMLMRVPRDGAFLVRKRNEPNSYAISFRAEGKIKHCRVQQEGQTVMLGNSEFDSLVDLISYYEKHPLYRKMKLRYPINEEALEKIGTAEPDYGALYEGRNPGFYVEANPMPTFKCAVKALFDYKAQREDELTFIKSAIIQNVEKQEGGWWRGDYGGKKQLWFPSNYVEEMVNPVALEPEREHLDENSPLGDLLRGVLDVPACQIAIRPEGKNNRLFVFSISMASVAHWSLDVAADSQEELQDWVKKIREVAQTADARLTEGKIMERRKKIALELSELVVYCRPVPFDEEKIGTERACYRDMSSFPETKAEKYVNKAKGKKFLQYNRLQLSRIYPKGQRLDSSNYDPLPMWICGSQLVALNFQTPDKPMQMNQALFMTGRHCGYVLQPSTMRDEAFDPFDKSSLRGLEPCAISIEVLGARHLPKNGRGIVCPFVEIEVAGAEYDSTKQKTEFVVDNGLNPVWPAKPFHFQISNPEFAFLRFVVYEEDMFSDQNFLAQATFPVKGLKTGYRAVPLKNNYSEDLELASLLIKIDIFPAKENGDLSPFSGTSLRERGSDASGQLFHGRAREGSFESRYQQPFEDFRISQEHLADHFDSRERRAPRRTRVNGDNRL
`Cc1nc2ccccc2nc1CC(O)(c1ccccc1)c1ccccc1`: the inhibition – broadly, the drop in the measured response relative to a control, in per cent – is 1.82%.

Turning to `COc1ccc([N+](=O)[O-])cc1N(CC(O)Cn1nnc2ccccc21)S(=O)(=O)c1ccc(C)cc1` (stereo not given), the inhibition was -0.66%. Under `Cc1ccc(S(=O)(=O)N2CCCCC2)cc1NC(=O)CCNC(=O)c1ccccc1` stands -4.84%; under `CCc1c(Nc2ccccc2C)nc(N)[nH]c1=O`, 0.72%; under `CC(C)C(NC(=O)C1CCC(C(C)(C)C)CC1)C(=O)NCCCN1CCCCC1` (stereo not given), 8.08%.

Take `CCN(CC)Cc1csc2ccc(Br)cc12`: the inhibition was -2.99%.

In the case of `Cc1cc2nc(SCCN3CCOCC3)[nH]c2cc1C`, the inhibition is -0.23%. In the case of `O=C(CCNS(=O)(=O)c1ccc(Br)cc1)NCC1CCCO1` (stereo not given), the inhibition was -3.55%. Under `Cc1nc2ccc(NC(=O)c3cccc(S(=O)(=O)N4CCOCC4)c3)cc2s1` stands -12.2%; under `Cc1ccc(N2CC(C(=O)NCCS(=O)(=O)N3CCN(c4ccccc4)CC3)CC2=O)cc1` (stereo not given), -3.74%; under `Cc1c(C(=O)c2cccc([N+](=O)[O-])c2)c2ccccn2c1CCC#N`, -0.24%. Under `FC(F)(F)c1cnc(Oc2ccccc2-c2nnc(-c3ccc(Cl)cc3)o2)c(Cl)c1` stands -5.48%; under `Cc1cccc([C@@H]2[C@@H]3C(=O)N(Cc4ccccc4)C(=O)[C@@H]3[C@]3(Cc4ccc(Cl)cc4)C(=O)N(c4cccc(Cl)c4)C(=O)N23)c1`, 3.36%. With `CN(C)S(=O)(=O)c1cccc(NC(=O)COC(=O)C2(c3ccccc3F)CCCC2)c1`, the inhibition was -1.97%. Under `O=C1c2ccccc2S(=O)(=O)N1CC(O)Cn1c2ccccc2c2ccccc21` (stereo not given) stands 2.37%.

`CCOc1cccc(-c2nnc3sc(COc4ccc(OC)cc4)nn23)c1`: the inhibition was -4.31%. The result for `NC1=NN(c2cccc(C(=O)O)c2)C(=O)C1` reads -3.09%; that for `CCOC(=O)[C@]12CCCC=C1N(CCCOC)C(=O)[C@@H]2CC(=O)N1CCOCC1`, -3.38%. The result for `O=C(c1ccc2c(c1)OCO2)N1CCNc2ccccc2C1` reads -5.39%; that for `O=C(O)c1ccc(Cn2c(=S)[nH]c3cc(Cl)ccc3c2=O)cc1`, -7.72%; that for `O=S1(=O)c2ccc(Br)cc2OC[C@H](Cc2ccccc2)N1Cc1cn(Cc2ccccc2)nn1`, 1.8%. The result for `C=CCSC(CC)(CC)C(N)=O` reads 2%. For `NC1=CC(=O)C(=O)c2cccnc21`, the inhibition is 0.29%. The result for `Cc1ccc(C)c(N2CCN(S(=O)(=O)c3c(C)[nH]c(C)c3C(=O)N3CCCC3)CC2)c1` reads -8.57%.

For the compound `CC(C)n1c(CN2CCN(Cc3ccccc3)CC2)nc2ccccc21`, the inhibition was -8.55%. The result for `O=c1c([N+](=O)[O-])cc(C(F)(F)F)cn1Cc1cccc(Cl)c1` reads 8.36%; that for `C=CCOc1ccccc1/C=N/NC(=O)Cc1ccccc1`, -8.16%.

For `N#Cc1c(NC(=O)C2CCCO2)sc2c1CCCCC2` (stereo not given), the inhibition was -9.66%. The result for `Cc1nc(Nc2ccccc2C)c2cnn(C)c2n1` reads -6.74%; that for `Cc1ccc(C23CC4CC(CC(C(=O)NCC(=O)O)(C4)C2)C3)cc1`, 9.94% (active); that for `Cc1ccc(C(=O)N2CCN(C(=O)N3CCOCC3)CC2)cc1`, -6.45%. Under `COC(=O)C[C@@H]1CC[C@@H]2[C@H](COc3ccc(NC(=O)c4cccc(F)c4)cc3C(=O)N2C)O1` stands 6.24%; under `CC(C)CCSc1ncnc2c1oc1nc3c(cc12)COC(C)(C)C3`, -6.65%. The result for `O=C(C(c1ccccc1)c1ccccc1)N1CCN(CC(O)COc2ccccc2)CC1` (stereo not given) reads 0.93%. For `O=C1NC2(CCCCC2)N=C1c1ccccc1`, the inhibition is -5.81%. `Cc1ccc(-n2ncc3c2CC(C)(C)CC3NC(=O)CCc2cnn(C)c2)cc1` (stereo not given): the inhibition is -2.59%. Under `C[C@]12c3[nH]c4ccc(Cl)cc4c3CCN1C(=O)[C@@H](CC(=O)NCCCn1ccnc1)C[C@@H]2C(=O)N1CCOCC1` stands -7.65%; under `COc1ccc(S(=O)(=O)N2CCC(C(=O)OCC(=O)c3ccccc3)CC2)cc1[N+](=O)[O-]`, 8.79%.

As for `COc1ccccc1CCNC(=O)CN1C(=O)NC2(CCCC2)C1=O`, the inhibition was 5.92%. Turning to `CCC1S/C(=N/N=C/c2ccco2)NC1=O` (stereo not given), the inhibition was -2.12%.

Turning to `CC(=O)C12CC(C)=C(C)CC1CC1C3CCC4=CC(=O)CCC4(C)C3CCC12C` (stereo not given), the inhibition was -1.14%. The result for `Cc1ccc(C(=O)Nc2ccc(C)c(S(=O)(=O)N(C)C)c2)s1` reads -0.35%; that for `Nn1cnnc1N/N=C/c1cc([N+](=O)[O-])c(Cl)cc1Cl`, -3.65%; that for `CS(=O)(=O)N(Cc1ccc(Cl)cc1)c1ccc(C(=O)NCCSCc2ccco2)cc1`, 0.35%. The result for `O=C1CS(=O)CN1c1ccc(Oc2ccccc2)cc1` (stereo not given) reads 24.1% (active); that for `Cc1c(C#N)c2ncn(CC#N)c(=O)c2n1-c1ccccc1`, -8.35%.

For `CCOC(=O)Nc1ccc(NC(=O)OCC)cc1`, the inhibition is 5.66%. Under `COC(=O)N(C)C[C@@H]1OCc2cnnn2CCCC(=O)N([C@@H](C)CO)C[C@@H]1C` stands -7.63%. Under `S=c1[nH]nc(-c2cccnc2)n1/N=C/C(Cl)=C\c1ccccc1` stands -4.71%; under `CCn1c(SCC(C)=O)nc2sc3c(c2c1=O)CCCC3`, -3.1%; under `CC(C)(C)c1ccc(C(=O)Nc2cc(Cl)c(Br)cc2C(=O)O)cc1`, -7.48%. Regarding `COc1ccccc1C(=O)Nc1cccc(C(=O)N2CCOCC2)c1`, the inhibition was -6.49%. The result for `COc1ccc(/C(C)=N/N2CCOCC2)c(O)c1` reads -16.2%; that for `COc1ccccc1C(=O)N1C(CC(=O)Nc2ccccc2C)C(=O)NC2CCCCC21` (stereo not given), -4.18%. The result for `C[C@H](C(=O)N(C)c1ccccc1)[C@@H](O)c1ccc2ccccc2c1` reads -5.46%; that for `O=C(NC12CC3CC(CC(C3)C1)C2)N1CCCC(CO)C1` (stereo not given), -3.42%; that for `CNC(=O)n1ccc(C(=O)N2CCCCC2)n1`, -7.1%. The result for `COc1ccc(C(N)c2csc(NC(=O)Nc3cccc(C(F)(F)F)c3)n2)cc1` (stereo not given) reads -0.69%; that for `CC1(C)CC(=O)C=C(NC2CC(C)(C)NC(C)(C)C2)C1`, -0.48%.

Regarding `COC(=O)CN1C(=O)C(O)=C(C(C)=O)C1c1ccc([N+](=O)[O-])cc1` (stereo not given), the inhibition was -0.28%. Under `COc1ccc(/C=C2\N=C3CCCN3C2=O)cc1` stands -0.94%; under `COc1ccc(C(CNC(=O)c2cc(S(=O)(=O)Nc3cccc(C)c3)ccc2C)N2CCCC2)cc1` (stereo not given), -5.37%; under `C/C(CC(C)C)=N\Oc1nc(C)cc(C)n1`, -8.49%. The result for `CN(CC(=O)NC1CCCCC1)S(=O)(=O)c1ccc(Br)s1` reads -5.25%. For `O=C(/C=C/c1c(F)cccc1Cl)Nc1nn[nH]n1`, the inhibition was -8.5%.

Regarding `CCC[C@H]1CCCC/C=C\CCCC(=O)OCCN1C(=O)OC(C)(C)C`, the inhibition is 1.42%. Under `O=c1c2ccccc2c(-c2ccccc2)nn1Cc1ccccc1` stands -4.2%; under `Nc1nc(NCC(=O)O)nc(N2CCCCCC2)c1[N+](=O)[O-]`, 0.65%; under `COC(=O)NC1(C(F)(F)F)NC(=O)N(C2CCCCC2)C1=O` (stereo not given), -2.81%. As for `CN(C)/C=C(/C(=O)c1ccc(Cl)cc1)S(=O)(=O)c1ccccc1`, the inhibition is -4.31%. Under `CCOc1ccc(OCC)c(NC(=O)CSc2nnc(Cn3cnc4ccccc43)n2C)c1` stands -2.36%; under `C=CC1=C(C(=O)O)N2C(=O)[C@@H](NC(=O)/C(=N\OCC(=O)O)c3csc(N)n3)[C@H]2SC1`, 88.6% (active); under `Cc1ccc(/C=N/NC(=O)CSc2nc3ccccc3o2)cc1`, -5.43%. Under `O=C(COc1ccc(Cl)cc1)N1CCN(c2cccc(C(F)(F)F)c2)CC1` stands -4.75%; under `Cc1ccccc1C(=O)Nc1ccccc1Sc1ccccc1`, -2.19%. Under `C=CCN(c1ccc(Cl)cc1)S(=O)(=O)c1cccc(C(=O)OCC(=O)N(C)C)c1` stands -6.25%; under `Cc1cccc(NC(=O)c2ccc3c(=O)n(CC4CCCO4)c(=S)[nH]c3c2)c1` (stereo not given), -0.76%.

`O=C(NCc1cccnc1)c1cc(C2CCCCN2C(=O)CCc2ccccc2)on1` (stereo not given): the inhibition is -6.35%. Under `OC(CNCC1CCCO1)Cn1c2ccc(Br)cc2c2cc(Br)ccc21` (stereo not given) stands -8.03%. Under `COc1ccc(NC(=O)c2ccc(OC)cc2)cc1` stands -6.63%; under `O=C(CSc1nnc(-c2ccncc2)n1C1CCCCC1)Nc1ccccc1`, -6.62%; under `COCCNC(=O)C(c1ccc(O)cc1)N(C(=O)CCC(=O)Nc1nccs1)c1ccc(C)cc1` (stereo not given), 0.09%. Regarding `COc1ccc(-c2ccc(CN3C(CC(C)C)C(=O)N(Cc4cn(CC5CCCCC5)nn4)CCS3(=O)=O)cc2)cc1` (stereo not given), the inhibition was 0.15%. Under `CC(=O)c1c(C)[nH]c(C(=O)OCC(=O)Nc2cc(S(=O)(=O)N3CCCCC3)ccc2C)c1C` stands -5.44%; under `CCCCNc1ccc(C(=O)Nc2cccc(C)n2)cc1[N+](=O)[O-]`, -2.76%; under `O=C(Nc1ccc(Br)cc1)C1CCC(=O)N1Cc1ccccc1Cl` (stereo not given), -0.49%. Under `Cc1cc(NC(=O)COn2nnc3ccccc32)no1` stands -0.28%. Under `COCCCN(C(=S)Nc1c(C)cc(C)cc1C)C(C)c1ccncc1` (stereo not given) stands -0.82%.

Regarding `CCOC(=O)C1CCN(C(=O)c2ccccc2N(C)S(=O)(=O)c2ccccc2)CC1`, the inhibition is -3.46%. The result for `CCc1ccc(-c2nc(SCC(=O)NC3CCCC3)n[nH]2)cc1` reads -6.5%.
